Results from PubChem BioAssay (EPA / NIEHS).
Active and inactive are the calls of the source. How the source made its calls: active means hit-call score of the fitted dose curve at least 0.9, where 1 is the maximum; inactive means score below 0.9.

test: CCTE_Shafer_MEA_dev_firing_rate_mean: CCTE's Neural Network Formation Assay for Mean Firing Rate, Shafer Lab (AID 2284031);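 further: AUC of well mean spike rate recorded on DIV 5 7 9 and 12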
Outline: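 Extracellular spike frequency, AUC over DIV 5–12 recordings, in rat cortical neuron MEA cultures dosed from plating; loss direction vs DMSO.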

outcome, inactive:
Nc1nc2ncc(CNc3ccc(C(=O)N[C@@H](CCC(=O)O)C(=O)O)cc3)nc2c(=O)[nH]1
O=P(OC(CCl)CCl)(OC(CCl)CCl)OC(CCl)CCl
NC(=O)NO
COc1ccc(-n2nc(C(F)F)cc2-c2ccc(S(C)=O)cc2)cc1 (stereo not given)
CCC(C)(C)C(=O)O[C@H]1C[C@@H](C)C=C2C=C[C@H](C)[C@H](CC[C@@H]3C[C@@H](O)CC(=O)O3)[C@H]21
Cn1c(=O)c2c(ncn2C)n(C)c1=O
CNCc1ccc(NC(=O)c2c[nH]c3c2C(=O)CCC3)cc1
O=C1CCC(N2C(=O)c3ccccc3C2=O)C(=O)N1 (stereo not given)
CC[C@H](C)C(=O)O[C@H]1C[C@@H](C)C=C2C=C[C@H](C)[C@H](CC[C@@H]3C[C@@H](O)CC(=O)O3)[C@H]21
CC[C@H]1OC(=O)[C@H](C)[C@@H](O[C@H]2C[C@@](C)(OC)[C@@H](O)[C@H](C)O2)[C@H](C)[C@@H](O[C@@H]2O[C@H](C)C[C@H](N(C)C)[C@H]2O)[C@](C)(O)C[C@@H](C)C(=O)[C@H](C)[C@@H](O)[C@]1(C)O
